Assay results as given in PubChem BioAssay AID1159580 (chemical genetic matrix, 2015).
Hit rate of the full screen: of about 5,500 compounds, about 2,000 (36%) were called active. Roughly 18% stayed inconclusive and do not appear here. Cut-off read from the data, not from the text of the source: active = normalized growth mostly below about 0.91 (no sharp cut-off); inconclusive = no clear call, values can overlap the other calls; inactive = mostly above about 0.92. Some of the results follow.

Assay: chemical genetic growth profiling, strain panel (AID 1159580);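 note: tested at 20 µM; growth read once vehicle control cultures reached saturation at 30 °C; 1 = growth at the plate median or of vehicle wells; lower values mean less growth of the strain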
Details: S. cerevisiae deletion strains, growth OD

Measured: normalized growth

CCCCCCc1cc2c(C)cc(=O)oc2cc1O
active: locus YBR229C, strain ROT2, active compounds read low 0.895 | locus YHR087W, strain rtc3, active compounds read low 0.725 | locus YJR075W, strain HOC1, active compounds read low 0.888 | locus YLR039C, strain RIC1, active compounds read low 0.721 | locus YLR262C, strain YPT6, active compounds read low 0.782
inactive: locus YAL013W, strain DEP1, active compounds read low 0.979 | locus YCL061C, strain MRC1, active compounds read low 0.968 | locus YDL101C, strain DUN1, active compounds read low 1.02 | locus YDL134C, strain PPH21, active compounds read low 0.976 | locus YDR150W, strain NUM1, active compounds read low 0.996 | locus YEL061C, strain CIN8, active compounds read low 0.966 | locus YGR078C, strain PAC10, active compounds read low 0.996 | locus YGR229C, strain SMI1, active compounds read low 0.976 | locus YHR030C, strain SLT2, active compounds read low 0.922 | locus YJL187C, strain SWE1, active compounds read low 0.938 | locus YJR043C, strain POL32, active compounds read low 1.03 | locus YKL190W, strain CNB1, active compounds read low 0.959 | locus YLR058C, strain SHM2 (second series), active compounds read low 0.981 | locus YLR085C, strain ARP6, active compounds read low 0.864 | locus YML094W, strain GIM5, active compounds read low 0.918 | locus YMR219W, strain ESC1, active compounds read low 0.973 | locus YMR263W, strain SAP30, active compounds read low 0.976 | locus YMR307W, strain GAS1, active compounds read low 0.803 | locus YNL153C, strain GIM3, active compounds read low 0.965 | locus YNL298W, strain CLA4 (second series), active compounds read low 0.942 | locus YNL322C, strain KRE1, active compounds read low 0.989 | locus YNR030W, strain Alg12, active compounds read low 0.927 | locus YOL006C, strain TOP1, active compounds read low 0.863 | locus YPL055C, strain LGE1, active compounds read low 0.896 | locus YPL241C, strain CIN2, active compounds read low 0.932 | locus YPR135W, strain CTF4, active compounds read low 0.792
